# Measured values reported in PubChem BioAssay (NCATS).
# “And” between values parts separate entries of the source, which are not always exact repeats. Equal entries are not always repeated. Records with an inconclusive call do not appear. A call without a number means that no potency is given here. Where a structure was tested more than once in an assay, its records may differ in their call. The source made the active and inactive calls. Calls follow the shape of the dose curve; as a rule, active = well fitted curve in the direction sought with a large enough effect; inconclusive = small, poorly fitted or top-dose-only effect, or another doubt; inactive = no such curve, though single readings can be large; an effect the other way counts as inactive or inconclusive. *1 amine or outer side, *2 acyl side, *3 side chain or, on linkers, in order; H or OH if unused. Where a SMILES comes first, the peptide text is derived from it. Bridges are numbered along the chain shown (N, C = ends). [ ]: non-standard residue; d: D form. The star is where a group is joined. ξ: configuration not given here. ξhTyr(3S-OH,4S-OH,3'-OSO3H) = NC(C(=O)O)[C@H](O)[C@@H](O)c1ccc(O)c(OS(=O)(=O)O)c1; Orn(4R-OH,5R-OH) = O=C([C@H](C[C@@H](O)[C@@H](O)N[*:3])N[*:1])[*:2]; X2 = CCCCCOc1ccc(-c2cc(-c3ccc(C(=O)*)cc3)no2)cc1; X3 = C[C@H]1CN([*:1])C(C(=O)[*:2])[C@H]1O; ξGln(3R-OH) = NC(=O)C[C@@H](O)C(N)C(=O)O; ξPro(4R-OH) = O=C(O)C1C[C@@H](O)CN1; ξThr(3R) = C[C@@H](O)C(N)C(=O)O
# Columns and labels:
# [1] = P-glycoprotein substrates identified in KB-3-1 adenocarcinoma cell line, qHTS therapeutic library screen (AID 1346986); also: nearly all actives have a fitted effect of over 60% in size;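 also: potency is for cytotoxicity meaning loss of cell viability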
# How it was run: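 KB-3-1 parental and colchicine-selected P-gp-overexpressing KB-8-5-11 cells (colchicine omitted during assay), 500 cells/well, dosed in dose-response for 72 h at 37 °C; CellTiter-Glo luminescence. Cytotoxic: curve class -1.1 to -2.4, max response >50%, AC50 < 10 uM.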
# [2] = P-glycoprotein substrates identified in KB-8-5-11 adenocarcinoma cell line, qHTS therapeutic library screen (AID 1346987); also: nearly all actives have a fitted effect of over 65% in size; as to activity change, negative = cytotoxicity: series mostly up to about 44 µM
# How it was run: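 KB-8-5-11, a colchicine-selected P-gp-overexpressing KB-3-1 subline, was grown without colchicine for the assay. Cells were seeded at 500 cells/well, dosed in concentration-response and incubated 72 h at 37 degree C, 5% CO2. Viability was read by CellTiter-Glo luminescence.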
# Potency is read from the fitted curve at half-maximal effect.
structure (smiles),measurement,setting,value
COc1ccc(O[C@@H]2O[C@H](CO)[C@@H](O)[C@H](O)[C@H]2O)cc1OC,Potency,[1],inactive
same,Potency,[2],inactive
CCOC(=O)CSc1nc2c(sc3ccccc32)c(=O)n1CCCN1CCCC1,Potency,[1],inactive
same,Potency,[2],inactive
C=C1C2(C)CC3C4(C)C=CC(=O)OC(C)(C)C4CCC3(C)C1(C(=O)OC)C(=O)C(C)(O)C2=O (centres undefined),Potency,[1],inactive
same,Potency,[2],inactive
CCC/C=C/C=C/C1CC(O)C(O)C(=O)C1CO (centres undefined),Potency,[1],inactive
same,Potency,[2],inactive
O=C(N[C@@H]1CC[C@@H](c2cccc(F)c2F)CN(CC(F)(F)F)C1=O)N1CCC(n2c(=O)[nH]c3ncccc32)CC1,Potency,[1],inactive
same,Potency,[2],inactive
"CCCCCOc1ccc(-c2cc(-c3ccc(C(=O)N[C@H]4C[C@@H](O)[C@@H](O)NC(=O)C5[C@@H](O)[C@@H](C)CN5C(=O)C([C@H](O)CC(N)=O)NC(=O)C([C@H](O)[C@@H](O)c5ccc(O)c(OS(=O)(=O)O)c5)NC(=O)C5C[C@@H](O)CN5C(=O)C([C@@H](C)O)NC4=O)cc3)no2)cc1 (stereo partly drawn) (X2-[Orn(4R-OH,5R-OH)][ξThr(3R)][ξPro(4R-OH)][ξhTyr(3S-OH,4S-OH,3'-OSO3H)][ξGln(3R-OH)][X3]; lactam 1-C)",Potency,[1],inactive
same,Potency,[2],inactive
O=C1OC(c2ccc(O)cc2)C(O)=C1Cc1ccccc1 (centres undefined),Potency,[1],inactive
same,Potency,[2],inactive
CC(=C\C(C)O)/C=C(\C)C(=O)CC1CC(CC(N)=O)CC(=O)O1 (centres undefined),Potency,[1],inactive
same,Potency,[2],inactive
CCC(C)/C=C(C)/C=C/C1=CC2=C(Cl)C(=O)C(C)(O)C(=O)C2(O)C(OC)O1 (centres undefined),Potency,[1],inactive
same,Potency,[2],inactive
COc1cc(O)cc(O[C@@H]2O[C@H](CO)[C@@H](O[C@@H]3OC[C@](O)(CO)[C@H]3O)[C@H](O)[C@H]2O)c1OC,Potency,[1],inactive
same,Potency,[2],inactive
C[C@H]1CC(=O)C2=C(C1)C(O)C(O)[C@@]1(O)[C@H]2C(=O)c2cccc(O)c2[C@@H]1O (some centres undefined),Potency,[1],inactive
same,Potency,[2],inactive
O=C(/C=C/c1ccc(O)cc1)OC[C@H]1O[C@H](O[C@@]2(CO)O[C@@H](CO)[C@H](O)[C@H]2O)[C@H](O)[C@@H](O)[C@@H]1O,Potency,[1],inactive
same,Potency,[2],inactive
C/C=C(/C)C(=O)O[C@@H]1C[C@@H](OC(=O)/C(C)=C\C)[C@@]2(C)C3C(=O)C=C(C)C2C3C1(C)C,Potency,[1],inactive
same,Potency,[2],inactive
C/C=C(\C)C(=O)OCC1OC(OCC2OC(OC3(CO)OC(CO)C(O)C3O)C(O)C(O)C2O)C(O)C(O)C1O (centres undefined),Potency,[1],inactive
same,Potency,[2],inactive
CC1(C)C2CC[C@]3(C)C(C(=O)C=C4[C@H]5C[C@@](C)(C(=O)O)CC[C@]5(C)CC[C@]43C)[C@@]2(C)CC[C@@H]1O (some centres undefined),Potency,[1],inactive
same,Potency,[2],inactive
C[C@@H](c1ccccc1)N(C(N)=NC#N)c1cccc2ncccc12,Potency,[1],inactive
same,Potency,[2],inactive
CC(C)(O)C1CC=C(C(=O)OC[C@H]2O[C@@H](Oc3cc(C(=O)O)cc(O)c3O)[C@H](O)[C@@H](O)[C@@H]2O)CC1 (some centres undefined),Potency,[1],inactive
same,Potency,[2],inactive
COC(=O)C(CC1(O)c2ccccc2N2C(=O)C(CC(C)C)NC21)n1cnc2ccccc2c1=O (centres undefined),Potency,[1],inactive
same,Potency,[2],inactive
O=C(Nc1ccn(Cc2c(F)cccc2C(F)(F)F)n1)c1c(F)cccc1F,outcome,[1],inactive [at 9.29 µM]
same,"activity change, negative = cytotoxicity",[2],7.74% [at 9.29 µM] (inactive)
CN(C)c1ccc(C2O[C@@H](c3ccccc3)C[C@H](c3ccccc3)O2)cc1 (some centres undefined),Potency,[1],inactive
same,Potency,[2],inactive
Cc1c(F)cc(C(=O)NC2CC2)cc1-c1ccc(C(=O)NCC(C)(C)C)cn1,Potency,[1],920 nM (active)
same,Potency,[2],inactive and 1.03 µM (active)
CC/C=C\[C@H](O)[C@H](O)C1=C(C)C(=O)[C@]2(O1)C(=O)N[C@@](O)(C(=O)c1ccccc1)[C@@H]2O,Potency,[1],inactive
same,Potency,[2],inactive
Cc1noc2c1-c1ccccc1C(c1ccc(Cl)cc1)=N[C@H]2CC(N)=O,Potency,[1],inactive
same,Potency,[2],inactive
COC(=O)C[C@@H]1C(C(=O)O)=CO[C@@H](O[C@@H]2O[C@H](CO)[C@@H](O)[C@H](O)[C@H]2O)/C1=C\COC(=O)/C=C/c1ccc(O)c(OC)c1,Potency,[1],inactive
same,Potency,[2],inactive
C[C@@H]1CC2OC(=O)C3=C2C(CCC3O)[C@@]12C[C@@H](c1ccoc1)OC2=O (some centres undefined),Potency,[1],inactive
same,Potency,[2],inactive
CC(=O)OCC1OC(O[C@H]2CC[C@@]3(C)C(CC[C@]4(C)C3CC=C3[C@@H]5CC(C)(C)CC[C@]5(C(=O)O)CC[C@]34C)[C@]2(C)CO)C(O)C(O)C1OC1OC(C)C(O)C(OC2OCC(O)C(O)C2O)C1O (some centres undefined),outcome,[1],inactive [at 9.29 µM]
same,outcome,[2],inactive [at 9.29 µM]
O=C(OCC1=CC(Cl)C(O)C(OC(=O)c2ccccc2)C1O)c1ccccc1 (centres undefined),Potency,[1],inactive
same,Potency,[2],inactive
